# Source: PubChem (Corson Lab, School of Medicine, Indiana University)
# FECH inh: inhibitors of human ferrochelatase; P22830; purified FECH, Ni-mesoporphyrin absorbance 550 nm; calls only at 10 µM (by protocol); 20,000 compounds, 3.3% hits; AID 1671448;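 active = enzyme reaction rate more than 3 SD below the solvent-only control wells on the same plate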;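 also: lower slope than DMSO wells means FECH inhibition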
# Target sequence (P22830 whole entry, looked up): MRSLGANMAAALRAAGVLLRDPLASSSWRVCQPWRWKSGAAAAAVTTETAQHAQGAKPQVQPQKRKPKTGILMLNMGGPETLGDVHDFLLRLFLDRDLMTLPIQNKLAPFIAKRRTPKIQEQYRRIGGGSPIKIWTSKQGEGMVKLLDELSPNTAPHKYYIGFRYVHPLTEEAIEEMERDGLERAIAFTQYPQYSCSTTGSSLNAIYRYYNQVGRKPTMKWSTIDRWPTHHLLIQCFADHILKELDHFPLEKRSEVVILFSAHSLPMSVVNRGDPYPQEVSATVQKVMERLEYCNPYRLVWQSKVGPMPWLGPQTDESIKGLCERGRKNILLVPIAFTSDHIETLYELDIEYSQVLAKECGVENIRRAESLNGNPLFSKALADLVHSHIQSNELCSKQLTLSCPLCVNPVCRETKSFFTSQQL
# Calls only; – = inactive; + = active, no number. Many of the other results were omitted from the sample, so hits are more common in it than they were.
SMILES,FECH inh
Cc1ccc(-c2nc3cccnc3n2CCNS(=O)(=O)c2cccc(Cl)c2)cc1,+
CC(=O)CN(c1nc2nc(C)cc(C)n2n1)S(=O)(=O)c1ccc(C)cc1,–
Cn1c(=O)n(CCOc2ccc(F)cc2)c(=O)c2cnc(-c3ccc(Cl)cc3)nc21,–
CCc1nc2nc(C)c(NC(=O)Nc3ccc4c(c3)OCCO4)c(=O)n2[nH]1,–
COc1ccc(OC)c(NC(=O)CN2CCCN(Cc3cccc(C)c3)S2(=O)=O)c1,+
CCCC(=O)N(Cc1nc2nc(C)cc(C)n2n1)c1cccc(C)c1,+
CCCn1cnc2nc(CSc3ccccc3NC(=O)c3cccc(Br)c3)cc(=O)n21,+
COC(C)(C)CC(C)NC1CCN(S(C)(=O)=O)CC1 (stereo unspecified),–
CCCc1cc(=O)n2[nH]c(CNc3ccccc3C)nc2n1,+
COc1ccc(OC)c(Nc2nc(N3CCN(CCO)CC3)nc3c2cnn3-c2ccccc2)c1,–
Cc1cc(C)n2nc(N(Cc3cccc(F)c3)S(=O)(=O)c3ccccc3)nc2n1,–
CCc1cc(CN2CCOc3c(cc(-c4cccs4)cc3OC)C2)[nH]n1,–
CC(C)C(NC(=O)c1ccco1)C(=O)N1CCC(c2nc(-c3ccc(Cl)cc3)no2)CC1 (stereo unspecified),–
COc1ccc(Cn2c(CNC(=O)c3ccc(F)cc3)nc3cccnc32)cc1,–
CN(Cc1cc(-c2ccncc2)no1)Cc1cnc(N(C)C)s1,–
CCCn1nc(C)c2c1NC(=O)CC2c1cn[nH]c1-c1cc(C)ccc1C (stereo unspecified),–
Cc1ccc(-c2cc(N3CCN(S(=O)(=O)c4c(C)noc4C)CC3)ncn2)cc1,–
Cc1ccc(-c2nc3cccnc3n2CCNS(=O)(=O)c2ccc(Cl)cc2)cc1,–
COc1cccc(-c2cc(N3CCN(S(=O)(=O)c4ccc(OC)c(Cl)c4)CC3)ncn2)c1,–
Cc1cccc(N(CC(=O)NCCN2CCNC2=O)S(C)(=O)=O)c1,+
CCc1cccc(C)c1NC(=O)CN1CCN(Cc2ccccc2C)S1(=O)=O,–
O=c1cc(CN2CCCCC2c2ccccn2)nc2ccc(Cl)cn12 (stereo unspecified),–
COc1ccccc1CNC(=O)CNCC1(C)CC(C)=NO1 (stereo unspecified),–
CN1CCN(c2nc(Nc3cccc(Cl)c3)c3cnn(-c4ccccc4)c3n2)CC1,–
Cc1cccc(-n2c(CN3CCN(S(=O)(=O)c4ccc(C(C)C)cc4)CC3)nc3cccnc32)c1,–
SMILES,FECH inh
Cc1ccc(C)c(CN2CCCN(CC(=O)Nc3ccc(C)c(F)c3)S2(=O)=O)c1,–
Cc1cc(NC(=O)c2ccccc2)n(-c2ncnc3c2cnn3-c2ccc(Cl)cc2)n1,–
O=C(NCc1ccco1)C1CCN(c2ccc(-c3ccc(Br)s3)nn2)CC1,–
COc1ccc(-n2ccnc2[C@@H]2C[C@H](NC(C)=O)C[C@H](CC(C)C)O2)cc1,–
Cc1ccccc1C1=CCN(c2ncc(NS(=O)(=O)c3cccc(F)c3)cc2C(=O)O)CC1,–
CCOC(=O)CCc1c(C)nc2nc(CNc3ccccc3Cl)[nH]n2c1=O,–
Cc1noc(CN(C)C(=O)C(C)n2ccnc2C(C)C)n1 (stereo unspecified),–
O=C(NCc1ccccc1)c1nc[nH]c1C(=O)N1CCCCCC1,–
Cc1ccc(NC(=O)CN2CCCN(Cc3cccc(Cl)c3)S2(=O)=O)c(Cl)c1,+
Cc1ccc(Nc2cc(C)nc(Nc3ccc(NC(=O)c4ccccc4F)cc3)n2)cc1,–
CCN1C(SCC(=O)Nc2cc(OC)cc(OC)c2)=NS(=O)(=O)c2ccccc21,–
CCCNCc1cc(=O)n2[nH]c(NCc3ccccc3)nc2n1,–
CCc1ccccc1NC(=O)C1CCN(c2ncnc3c2nc2n3CCCCC2)CC1,–
O=C(NCc1ccccc1F)c1cccn1-c1nnc(N2CCCCC2)s1,+
CC(C)n1ncnc1NC(=O)c1cccc(CN2CC[C@H](O)C2)c1,–
COc1cc(OC)c(Nc2nc(-c3nnc(-c4ccc(C)cc4)o3)nc3ccccc23)cc1Cl,–
O=C(Nc1ccccc1)c1cc2n(n1)CCCN(Cc1ncc[nH]1)C2,–
COc1cc(C)ccc1NC(=O)Cc1csc(NC(=O)Nc2cccc(Cl)c2)n1,–
CCOc1ccccc1C(=O)Nc1ccccc1Sc1cc(CC)nc2nc(C)nn12,–
Cc1nc2ncccc2cc1C(=O)N1CCC(c2cc(C(C)C)n[nH]2)CC1,–
CCc1c(C)nc2ncnn2c1Sc1ccc(NC(=O)c2ccccc2C)cc1,+
CCc1ccc(NCc2cc(=O)n3[nH]c(NCc4ccccc4)nc3n2)cc1,–
CCCc1c(C)nc2nc(-c3ccco3)[nH]n2c1=O,–
CC(=O)c1cccc(NC(=O)CSc2nc(-c3ccco3)nc3cc(=O)[nH]n23)c1,–
Cc1ccc(CN2CCCN(Cc3c(F)cccc3Cl)S2(=O)=O)cc1,+
SMILES,FECH inh
C=Cc1ccc(CN(c2nc3nc(C)cc(C)n3n2)S(=O)(=O)c2ccccc2)cc1,–
CCOc1ccc(NC(=O)CN2CCCN(Cc3cccc(F)c3)S2(=O)=O)cc1,–
Cc1ccc(OCC(=O)Nc2cc(N3CCCS3(=O)=O)ccc2C)cc1,–
Cc1cc(C)n2nc(CN(C(=O)c3ccccc3F)c3ccc(Cl)cc3)nc2n1,–
Cc1ccc(N2C(=O)N(Cc3ccc(C(C)(C)C)cc3)c3ccccc3S2(=O)=O)cc1F,–
CCCc1c(C)nc2ncnn2c1Sc1ccc(NC(=O)CC)cc1,–
O=c1cc(CN2CCCCC2)nc2nc(NCc3ccc(F)cc3)[nH]n12,–
Cc1cccc(C)c1-c1c(-c2ccccc2)ncn1CCCc1nn[nH]n1,–
COc1cccc(-c2cc(N3CCN(S(=O)(=O)c4ccc(F)cc4)CC3)ncn2)c1,–
C=CCN(CC1=CCCN(C)C1)C(=O)COC,–
CCN(CCc1nc2ccc(C)cc2[nH]1)C(=O)c1cnn2cc(CCO)cnc12,–
CCOC(=O)c1ccc(NC(=O)CN2CCCN(Cc3cccc(F)c3)S2(=O)=O)cc1,–
Cc1cc(C)cc(Nc2nc(NCc3ccccc3)nc3c2cnn3-c2ccccc2)c1,–
CC(Cc1cnccn1)NC(=O)c1cc(-c2ccccc2)nn1C (stereo unspecified),–
c1ccc(-c2nc3c(c(NC[C@@H]4CCCO4)n2)CCNC3)nc1,–
CCCc1nc2nc[nH]n2c(=O)c1NC(=O)Nc1cccc(C(F)(F)F)c1,–
CCc1ccc(NCc2nc3nc4c(c(=O)n3[nH]2)CCC4)cc1,+
CCc1cc(Sc2ccc(NC(=O)c3ccco3)cc2)n2ncnc2n1,–
COc1ccc(Nc2cc(C)nc(N3CCN(S(=O)(=O)c4ccccc4Cl)CC3)n2)cc1,–
CCCN(Cc1ccc(SC)cc1)Cc1cc(C)nn1C,–
Cc1cccc(CN2CCCN(CC(=O)Nc3cc(Cl)ccc3C)S2(=O)=O)c1,+
CCc1nc2nc(C)c(NC(=O)Nc3cccc(F)c3)c(=O)n2[nH]1,–
COc1cccc(C(=O)Nc2ccc(Nc3nc(C)cc(N(C)C)n3)cc2)c1,–
Cc1ccc(C)c(OCCN(C)C(=O)c2cc3ncc(CCO)cn3n2)c1,+
Cc1ccc(S(=O)(=O)N(Cc2ccccc2C)c2nc3nc(C)c(Cl)c(C)n3n2)cc1,–
COCCNC(=O)c1nc[nH]c1C(=O)NCc1ccccc1,+
CC(=O)N1c2ccc(S(=O)(=O)N3CCOCC3)cc2CC1C(=O)N1CCc2ccccc2C1 (stereo unspecified),–
COc1ccc(OC)c(NC(=O)CN2CCCN(Cc3ccc(C)cc3)S2(=O)=O)c1,–
Clc1ccc(Nc2nc(NCC3CCCO3)nc3c2cnn3-c2ccccc2)cc1 (stereo unspecified),+
COc1ccc(NC(=O)CN2CCN(Cc3ccccc3Cl)S2(=O)=O)cc1OC,–
